Source: PubChem BioAssay (several laboratories)
In the library only some 2% were active in any assay of this set; here they are far more common.
NOD2 RIPK2 PPI – inhibitors of human NOD2-RIPK2 interaction; O43353; CHO BLA complementation NOD2-RIPK2, CCF4 ratio; inhibition, % at 4.98 µM; actives 0.38% (n = 360,000); AID 624267; in the data active = inhibition above about 21%;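 also: 0% = vehicle only and 100% = reference blocker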
ABHD5 PLIN5 PPI – inhibitors of human ABHD5-perilipin-5 interaction. Q00G26+Q8WTS1. Split G. princeps luciferase complementation, luminescence, 4 h. inhibition, % at 4 µM. actives 0.78% (n = 360,000). AID 602281;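 active = inhibition above the mean inhibition across every tested compound plus 3 SD, cut at about 22% in these data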;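 also: 0% = DMSO only wells and the 100% control is not disclosed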
TLR9-MyD88 inh – TLR9-MyD88 interaction inhibition; Q9NR96+Q99836; inhibition, % at 4.98 µM; actives 0.21% (n = 340,000); CHO BLA complementation TLR9-MyD88, CCF4 FRET ratio;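 active = inhibition above the mean over all tested compounds plus 3 SD, cut at about 21% in these data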;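 also: 0% = DMSO only wells and 100% = clavulanate BLA inhibitor control wells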
TLR4-MyD88 BLA – blocks binding of human TLR4 to MyD88. HeLa CL3-4 TLR4/MyD88 BLA complementation, FRET ratio. actives 0.18% (n = 200,000). inhibition, % at 8.4 µM. O00206+Q99836; in the data active = inhibition above about 25%;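 also: 0% = vehicle and 100% = reference inhibitor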
Exocytosis inh – blocks lytic granule exocytosis. actives 0.66% (n = 360,000). inhibition, % at 10 µM. AID 651702. TALL-104 LAMP-1 surface exposure, flow cytometry; cells stimulated with thapsigargin and PMA;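 active = inhibition above about 55%, limit read from the data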
B2AR ag – activates human beta-2 adrenergic receptor causing internalization; P07550; Am2.2-beta2AR cells, FAP receptor internalization, flow cytometry; response, % (no concentration beside the values); actives 0.43% (n = 340,000);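 active = response above a set limit, near 3 SD of response in nonfluorescent compounds, cut at about 42% in these data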
ABHD5 PLIN5 conf – confirmation of human ABHD5-PLIN5 interaction inhibitors; actives 67% (n = 2,200); AID 651612; shares compounds with ABHD5 PLIN5 PPI; biochemical ABHD5-PLIN5 interaction, luminescence; inhibition, % at 4 µM; in the data active = inhibition above about 23%;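 also: 0% = DMSO vehicle wells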
HNF4 split-luc – active in HNF4 split-luciferase counter-screen for ABHD5-PLIN5 inhibitors; shares compounds with ABHD5 PLIN5 PPI; HNF4 dimerization, luminescence, biochemical; inhibition, % at 4 µM; actives 77% (n = 2,200);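 active = mean inhibition across replicate wells exceeding the computed hit threshold, cut at about 13% in these data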;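 also: light from luciferase halves that rejoin when HNF4 fusion proteins dimerize; 0% = DMSO only wells and the 100% control is not given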
An asterisk follows results filed as active; x = not tested or not shown.

SMILES	NOD2 RIPK2 PPI	ABHD5 PLIN5 PPI	TLR9-MyD88 inh	TLR4-MyD88 BLA	Exocytosis inh	B2AR ag	ABHD5 PLIN5 conf	HNF4 split-luc
COc1ccc(-c2nc(CSCC(=O)NC3CCCc4ccccc43)c(C)o2)cc1OC (configuration not stated)	-3	-3	6	2	1	2	x	x
O=C(O)C(Cc1ccccc1)N1C(=O)C=CC1=O (configuration not stated)	6	75*	-1	x	-1	x	67*	107*
Cc1cc(C)cc(Cn2cc(CN3CC(N4CCSCC4)CS3(=O)=O)nn2)c1 (configuration not stated)	-11	13	x	x	-5	x	x	x
CCOC(=O)c1c(-c2ccc(C)o2)csc1NC(=O)CSc1ncn[nH]1	-7	44*	7	-9	2	-1	12	52*
Cc1ccc(S(=O)(=O)C[C@@H]2OC[C@H](CO)N2S(=O)(=O)c2ccc(C)cc2)cc1	-3	-7	x	x	-2	x	x	x
CC(=O)/C(=C/c1ccccc1)C(=O)Nc1ccccc1C	-15	39*	2	0	4	43*	86*	71*
CN(C(=O)c1cccc(NC(=O)Cc2cccc(NC(=O)C3CCN(C(=O)C4CCCC4)CC3)c2)c1)C1CC1	-6	-3	-7	x	-2	-3	x	x
COc1ccc(/C=C/C(=O)c2ccc(C(=O)/C=C/c3ccc(OC)c(OC)c3)cc2)cc1OC	-1	55*	3	x	-3	26	98*	91*
CCOC(=O)c1c(-c2ccc(C)o2)csc1NC(=O)CN1CCOCC1	0	5	-9	0	-3	8	x	x
O=C(C=Cc1ccccc1F)c1ccccc1	3	69*	x	x	-2	x	87*	79*
CC(=O)c1cccc(NC2c3ccccc3C(=O)N2Cc2ccco2)c1 (configuration not stated)	4	7	-4	x	-1	-6	x	x
COc1ccc(Cl)cc1NC(=O)CN(C)C(=O)c1cc2ccccc2cc1O	-3	3	3	x	5	-5	x	x
Cc1ccc(C2C3=C(CC(C)(C)CC3=O)N=C3c4ccccc4C(=O)C32)cc1 (configuration not stated)	4	28*	2	-7	28	-6	58*	69*
CCOC(=O)C1CCN(C(=O)CCc2nnc3ccc(NCc4ccco4)nn23)CC1	-7	51*	-8	x	-12	3	13	12
COc1cc(NC(=O)Nc2nc(C(N)Cc3ccc(C(F)(F)F)cc3)cs2)cc(OC)c1OC (configuration not stated)	-13	1	x	x	0	x	x	x
O=C(CCN1CCN(c2ccccc2F)CC1)c1ccc(Br)cc1	4	20	5	1	12	-3	x	x
COc1cc(C2/C(=C(\O)c3ccc4c(c3)OCCO4)C(=O)C(=O)N2Cc2ccco2)cc(OC)c1OC (configuration not stated)	-1	29*	-5	x	0	2	3	5
O=C(C[C@H]1C[C@H](C(=O)N2CCOCC2)[C@@]2(CCC3CCCC3)c3[nH]c4cc(-c5ccco5)ccc4c3CCN2C1=O)NCCc1ccccn1	-4	23*	-12	x	-2	8	11	17*
CC(=O)Oc1ccc(N2C(=O)C3C4C=CC(CO)(O4)C3C2=O)cc1 (configuration not stated)	9	26*	11	1	45	-4	14	67*
COc1ccc(C2NN=C(c3ccc(C)cc3)S2)cc1 (configuration not stated)	-11	8	-1	x	8	8	x	x
CCOc1ccc2[nH]c(=O)c(CN(Cc3ccco3)C(CC)c3nnnn3Cc3ccccc3)cc2c1 (configuration not stated)	-2	24*	-4	5	3	23	11	21*
Nc1ccc(Nc2ccncc2)cc1	11	-3	-7	x	9	x	x	x
